Laboratory results reported in the supplement of paper PMC8728848.
Shown is part of a subset that was picked to be rich in the strongest signals.

Tests used:
Test in all cases: glycan array binding signal (z-score within array); higher = stronger binding
Settings in all cases: glycan notation: IUPAC condensed, linker removed
[1] = target: Man(a1-3)[Man(a1-6)]Man(b1-4)GlcNAc(b1-4)GlcNAc
How it was run: (§1)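 The Consortium for Functional Glycomics database supplied 3228 glycan arrays, of which those lacking an available protein sequence were dropped. The binding signal, a within-array Z-score, was averaged across arrays of the same protein sequence and across linkers. Negative scores can be read as non-binding.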

Man(b1-4)GlcNAc = target: Man(b1-4)GlcNAc
How it was run: as §1

[2] = target: Neu5Ac(a2-3)Gal(b1-3)GlcNAc(b1-3)GalNAc
How it was run: as §1

[3] = target: Neu5Ac(a2-3)Gal(b1-3)[GlcNAc(b1-6)]GalNAc
How it was run: as §1

Neu5Ac(a2-3)Gal(b1-4)Glc = target: Neu5Ac(a2-3)Gal(b1-4)Glc
How it was run: as §1

[4] = target: Neu5Ac(a2-3)Gal(b1-4)GlcNAc(b1-3)Gal(b1-3)GlcNAc
How it was run: as §1

[5] = target: Neu5Ac(a2-3)Gal(b1-4)GlcNAc(b1-6)GalNAc
How it was run: as §1

[6] = target: Neu5Ac(a2-3)Gal(b1-4)[Fuc(a1-3)]GlcNAc(b1-6)[Neu5Ac(a2-3)Gal(b1-3)]GalNAc
How it was run: as §1

[7] = target: Neu5Ac(a2-6)Gal(b1-3)GlcNAc(b1-3)[Gal(b1-4)GlcNAc(b1-6)]Gal(b1-4)Glc
How it was run: as §1

[8] = target: Neu5Ac(a2-6)Gal(b1-4)GlcNAc(b1-2)Man
How it was run: as §1

[9] = target: Neu5Ac(a2-8)Neu5Ac(a2-3)[GalNAc(b1-4)]Gal(b1-4)Glc
How it was run: as §1

[10] = target: Neu5Ac(b2-6)Gal(b1-4)GlcNAc
How it was run: as §1

[11] = target: Neu5Gc(a2-3)Gal(b1-3)GlcNAc
How it was run: as §1

[12] = target: Neu5Gc(a2-3)Gal(b1-4)GlcNAc
How it was run: as §1

[13] = target: Neu5Gc(a2-8)Neu5Ac(a2-3)Gal(b1-4)GlcNAc
How it was run: as §1

Fuc(a1-2)Gal(b1-3)GalNAc = target: Fuc(a1-2)Gal(b1-3)GalNAc
How it was run: as §1

[14] = target: Fuc(a1-2)Gal(b1-3)GlcNAc(b1-3)[Neu5Ac(a2-6)Gal(b1-4)GlcNAc(b1-6)]Gal(b1-4)Glc
How it was run: as §1

[15] = target: Fuc(a1-2)Gal(b1-3)GlcNAc6S
How it was run: as §1

[16] = target: Fuc(a1-2)Gal(b1-3)[Fuc(a1-4)]GlcNAc(b1-2)Man(a1-3)[Fuc(a1-2)Gal(b1-3)[Fuc(a1-4)]GlcNAc(b1-2)Man(a1-6)]Man(b1-4)GlcNAc(b1-4)[Fuc(a1-6)]GlcNAc(b1-4)[Fuc(a1-6)]GlcNAc
How it was run: as §1

[17] = target: Fuc(a1-2)Gal(b1-3)[Fuc(a1-4)]GlcNAc(b1-3)[Gal(b1-4)GlcNAc(b1-6)]Gal(b1-4)Glc
How it was run: as §1

[18] = target: Fuc(a1-2)[Gal(a1-3)]Gal(b1-3)GlcNAc(b1-2)Man(a1-3)[Fuc(a1-2)[Gal(a1-3)]Gal(b1-3)GlcNAc(b1-2)Man(a1-6)]Man(b1-4)GlcNAc(b1-4)GlcNAc
How it was run: as §1

[19] = target: Fuc(a1-2)[Gal(a1-3)]Gal(b1-3)GlcNAc(b1-2)Man(a1-3)[Fuc(a1-2)[Gal(a1-3)]Gal(b1-3)GlcNAc(b1-2)Man(a1-6)]Man(b1-4)GlcNAc(b1-4)[Fuc(a1-6)]GlcNAc
How it was run: as §1

[20] = target: Fuc(a1-2)[Gal(a1-3)]Gal(b1-3)GlcNAc(b1-3)GalNAc
How it was run: as §1

[21] = target: Fuc(a1-2)[Gal(a1-3)]Gal(b1-4)GlcNAc(b1-2)Man(a1-3)[Fuc(a1-2)[Gal(a1-3)]Gal(b1-4)GlcNAc(b1-2)Man(a1-6)]Man(b1-4)GlcNAc(b1-4)[Fuc(a1-6)]GlcNAc
How it was run: as §1

[22] = target: Fuc(a1-2)[GalNAc(a1-3)]Gal
How it was run: as §1

[23] = target: Fuc(a1-2)[GalNAc(a1-3)]Gal(b1-3)GlcNAc(b1-3)GalNAc
How it was run: as §1

[24] = target: Fuc(a1-2)[GalNAc(a1-4)]Gal(b1-4)GlcNAc
How it was run: as §1

[25] = target: Fuc(a1-3)[Gal(b1-4)]Glc6S
How it was run: as §1

Gal(a1-3)Gal(b1-4)GlcNAc = target: Gal(a1-3)Gal(b1-4)GlcNAc
How it was run: as §1

Gal(b1-3)GalNAc(b1-3)Gal = target: Gal(b1-3)GalNAc(b1-3)Gal
How it was run: as §1

[26] = target: Gal(b1-3)[Fuc(a1-4)]GlcNAc(b1-2)Man(a1-3)[Gal(b1-3)[Fuc(a1-4)]GlcNAc(b1-2)Man(a1-6)]Man(b1-4)GlcNAc(b1-4)[Fuc(a1-6)]GlcNAc
How it was run: as §1

[27] = target: Gal(b1-4)GlcNAc(b1-3)Gal(b1-4)GlcNAc(b1-3)Gal(b1-4)GlcNAc(b1-2)Man(a1-3)[Gal(b1-4)GlcNAc(b1-3)Gal(b1-4)GlcNAc(b1-3)Gal(b1-4)GlcNAc(b1-2)Man(a1-6)]Man(b1-4)GlcNAc(b1-4)GlcNAc
How it was run: as §1

[28] = target: Gal(b1-4)GlcNAc(b1-3)Gal(b1-4)GlcNAc(b1-3)Gal(b1-4)GlcNAc(b1-2)[Gal(b1-4)GlcNAc(b1-3)Gal(b1-4)GlcNAc(b1-3)Gal(b1-4)GlcNAc(b1-6)]Man(a1-6)[Gal(b1-4)GlcNAc(b1-3)Gal(b1-4)GlcNAc(b1-3)Gal(b1-4)GlcNAc(b1-2)Man(a1-3)]Man(b1-4)GlcNAc(b1-4)[Fuc(a1-6)]GlcNAc
How it was run: as §1

[29] = target: Gal(b1-4)GlcNAc(b1-3)Gal(b1-4)GlcNAc(b1-3)Gal(b1-4)GlcNAc(b1-3)Gal(b1-4)GlcNAc(b1-2)Man(a1-3)[Gal(b1-4)GlcNAc(b1-3)Gal(b1-4)GlcNAc(b1-3)Gal(b1-4)GlcNAc(b1-3)Gal(b1-4)GlcNAc(b1-2)Man(a1-6)]Man(b1-4)GlcNAc(b1-4)GlcNAc
How it was run: as §1

[30] = target: Gal(b1-4)GlcNAc(b1-3)Gal(b1-4)GlcNAc(b1-3)Gal(b1-4)GlcNAc(b1-3)Gal(b1-4)GlcNAc(b1-2)[Gal(b1-4)GlcNAc(b1-3)Gal(b1-4)GlcNAc(b1-3)Gal(b1-4)GlcNAc(b1-3)Gal(b1-4)GlcNAc(b1-6)]Man(a1-6)[Gal(b1-4)GlcNAc(b1-3)Gal(b1-4)GlcNAc(b1-3)Gal(b1-4)GlcNAc(b1-3)Gal(b1-4)GlcNAc(b1-2)Man(a1-3)]Man(b1-4)GlcNAc(b1-4)[Fuc(a1-6)]GlcNAc
How it was run: as §1

[31] = target: Gal(b1-4)GlcNAc(b1-3)Gal(b1-4)GlcNAc(b1-6)[Gal(b1-3)]GalNAc
How it was run: as §1

[32] = target: Gal(b1-4)GlcNAc(b1-3)Gal(b1-4)[Fuc(a1-3)]GlcNAc(b1-3)Gal(b1-4)[Fuc(a1-3)]GlcNAc
How it was run: as §1

[33] = target: Gal(b1-4)GlcNAc(b1-6)GalNAc
How it was run: as §1

[34] = target: Gal3S(b1-4)[Fuc(a1-3)]Glc6S
How it was run: as §1

Gal6S(b1-4)GlcNAc = target: Gal6S(b1-4)GlcNAc
How it was run: as §1

[35] = target: GalNAc(b1-3)Gal(a1-4)Gal(b1-4)GlcNAc(b1-3)Gal(b1-4)Glc
How it was run: as §1

[36] = target: GlcNAc(a1-4)Gal(b1-4)GalNAc
How it was run: as §1

[37] = target: GlcNAc(a1-6)Gal(b1-4)GlcNAc
How it was run: as §1

[38] = target: GlcNAc(b1-2)Man(a1-3)[GlcNAc(b1-2)Man(a1-6)]Man(b1-4)GlcNAc(b1-4)[Fuc(a1-6)]GlcNAc
How it was run: as §1

[39] = target: GlcNAc(b1-3)Gal(b1-4)GlcNAc(b1-3)Gal(b1-4)GlcNAc(b1-3)Gal(b1-4)GlcNAc(b1-3)Gal(b1-4)GlcNAc(b1-2)Man(a1-3)[GlcNAc(b1-3)Gal(b1-4)GlcNAc(b1-3)Gal(b1-4)GlcNAc(b1-3)Gal(b1-4)GlcNAc(b1-3)Gal(b1-4)GlcNAc(b1-2)Man(a1-6)]Man(b1-4)GlcNAc(b1-4)[Fuc(a1-6)]GlcNAc
How it was run: as §1

B1: MGL6A (Homo sapiens) (protein)
chain: MTRTYENFQYLENKVKVQGFKNGPLPLQSLLQRLCSGPCHLLLSLGLGLLLLVIICVVGFQNSKFQRDLVTLRTDFSNFTSNTVAEIQALTSQGSSLEETIASLKAEVEGFKQERQAVHSEMLLRVQQLVQDLKKLTCQVATLNNNGEEASTEGTCCPVNWVEHQDSCYWFSHSGMSWAEAEKYCQLKNAHLVVINSREEQNFVQKYLGSAYTWMGLSDPEGAWKWVDGTDYATGFQNWKPGQPDDWQGHGLGGGEDCAHFHPDGRWNDDVCQRPYHWVCEAGLGQTSQESH
- glycan array binding signal (z-score) [1]: -0.224
- glycan array binding signal (z-score) (Man(b1-4)GlcNAc): -0.258
- glycan array binding signal (z-score) [2]: -0.273
- glycan array binding signal (z-score) [3]: -1.57
- glycan array binding signal (z-score) (Neu5Ac(a2-3)Gal(b1-4)Glc): -0.45
- glycan array binding signal (z-score) [4]: -0.277
- glycan array binding signal (z-score) [5]: 3.89
- glycan array binding signal (z-score) [6]: -0.153
- glycan array binding signal (z-score) [7]: -0.259
- glycan array binding signal (z-score) [8]: -0.302
- glycan array binding signal (z-score) [9]: 2.18
- glycan array binding signal (z-score) [10]: -0.277
- glycan array binding signal (z-score) [11]: -0.256
- glycan array binding signal (z-score) [12]: -0.228
- glycan array binding signal (z-score) [13]: -0.273

B2: EUL D1A (Oryza sativa) (protein)
chain: MFGFGHHHNQAPAAPSDPNQIFKIFCRANENYCLTVRDSAVVLAPVNPKDEHQHWFKDMRFSTKVKDGEGMPAFALVNKATGLAVKHSLGQSHPVKLVPFNPEYEDASVLWTESKDVGKGFRCIRMVNNTRLNLDAFHGDKDHGGVRDGTTVVLWEWCKGDNQSWKILPWGPEAHSSSPGAATACTIGGVPVHTVRVFSAAGEDYCLTVRNGTACLAPKNPRDDYQHWIKDMRHSNKIRDEEGYPAFALVNKVTGEAIKHSTGQGHPVKLVPYNPEYQDESVLWTESKDVGKGFRCIRMVNNIYLNFDAFHGDKDHGGIHDGTEIVLWKWCEGDNQRWKILPWILEQKLISEEDLNSAVDHHHHHH
- glycan array binding signal (z-score) (Fuc(a1-2)Gal(b1-3)GalNAc): -0.934
- glycan array binding signal (z-score) [14]: -0.444
- glycan array binding signal (z-score) [15]: 0.203
- glycan array binding signal (z-score) [16]: 2.92
- glycan array binding signal (z-score) [17]: 1.23
- glycan array binding signal (z-score) [18]: 0.066
- glycan array binding signal (z-score) [19]: -1.06
- glycan array binding signal (z-score) [20]: -0.79
- glycan array binding signal (z-score) [21]: 0.315
- glycan array binding signal (z-score) [22]: -0.299
- glycan array binding signal (z-score) [23]: 0.318
- glycan array binding signal (z-score) [24]: -0.759
- glycan array binding signal (z-score) [25]: 1.6
- glycan array binding signal (z-score) (Gal(a1-3)Gal(b1-4)GlcNAc): -0.8
- glycan array binding signal (z-score) (Gal(b1-3)GalNAc(b1-3)Gal): -0.437
- glycan array binding signal (z-score) [26]: 0.658
- glycan array binding signal (z-score) [27]: 2.18
- glycan array binding signal (z-score) [28]: 2.54
- glycan array binding signal (z-score) [29]: 2.32
- glycan array binding signal (z-score) [30]: 2.71
- glycan array binding signal (z-score) [31]: 2.71
- glycan array binding signal (z-score) [32]: -0.649
- glycan array binding signal (z-score) [33]: 0.031
- glycan array binding signal (z-score) [34]: 2.51
- glycan array binding signal (z-score) (Gal6S(b1-4)GlcNAc): -0.407
- glycan array binding signal (z-score) [35]: -0.333
- glycan array binding signal (z-score) [36]: -0.573
- glycan array binding signal (z-score) [37]: 2.67
- glycan array binding signal (z-score) [38]: 2.33
- glycan array binding signal (z-score) [39]: 1.58
